CFTR F508del cor: correctors of CFTR F508del function in bronchial epithelial cells; activity (quench increase), % at 7.58 µM; CFBE cells, YFP halide quenching; stimulated with forskolin plus potentiator P3; % fluorescence drop versus neutral controls; 0.36% of 350,000 active;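 active = mean added fluorescence quench of at least 8% versus neutral control, with both replicates also reaching 8%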;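 also: cells transiently co-express mutant CFTR-F508del with the halide-sensitive YFP; corrector assay measuring rescue of mutant channel to the surface after 24 h compound exposure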
LGR2 inh: blocks bursicon-induced cAMP signaling via Drosophila LGR2; HEK293 LGR2, CRE-luciferase, bursicon-stimulated, 4 h; 0.35% of 380,000 active; inhibition, % at 9.99 µM; AID 720647;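 active = drop in luminescence signal, shown as inhibition above about 50% in the replicate tests, limit read from the data, passing the limit was not always enough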;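 also: agonist challenge used bursicon conditioned medium at about half maximal strength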
PAX8 reporter: PAX8 transcriptional activity inhibition. inhibition, % at 12.6 µM. 1.2% of 360,000 active. RMG-I TPO-luciferase reporter, SteadyGlo, 24 h;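 active = mean replicate inhibition at least 60% with every replicate also reaching 60%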;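 also: luciferase light reporting Pax8 driven TPO promoter activity; plate controls were median of neutral control wells for no effect and mitoxantrone controls for full effect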
EWS-Fli inh: blocks EWS/Fli oncoprotein-driven transcription | A673 NR0B1-luciferase reporter, viability-normalised | inhibition, % at 12.6 µM | 0.67% of 350,000 active | AID 651661;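 active = mean inhibition of at least 50% after viability correction, with every replicate also passing that limit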;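 also: firefly luciferase signal divided by Alamar Blue viability fluorescence both relative to DMSO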
The depositor's hits bear a star; ? = inconclusive; . = no result given; ! = repeats disagree. Compounds with a hit are over-represented: about 1.8% of the library has one in this group of screens.

SMILES | CFTR F508del cor | LGR2 inh | PAX8 reporter | EWS-Fli inh
Cc1ccc([C@@H]2CC=C(C(=O)O)[C@H](c3ccccc3)N2S(=O)(=O)c2ccccc2C)cc1 | -2.4 | -2.5 | -13.5 | -6.6
c1cncc(CNc2ncnc3sc4c(c23)CCCC4)c1 | 5.2 | -8.6 | 1.1 | 14.9
O=C(NCc1cccnc1)/C(=C/c1ccc(-c2cccc(C(F)(F)F)c2)o1)NC(=O)c1ccccc1 | . | . | 20.0 | .
COc1cccc(C(=O)Nc2ccc3c(c2)C(=O)N(C)C[C@@H](OC)[C@H](C)CN(C(=O)C2CCCCC2)[C@H](C)CO3)c1 | 0.3 | 10.1 | 3.3 | -8.9
Cc1ccc2nc3sc(C(=O)N4CCOCC4)c(N)c3cc2c1 | . | . | 82.0* | .
CC(C)NC(=O)N(C)C[C@H]1Oc2c(NS(=O)(=O)c3cn(C)cn3)cccc2C(=O)N([C@H](C)CO)C[C@@H]1C | -2.5 | -2.2 | 1.8 | -1.7
COc1ccc(-c2cnc3c(c2)C(=O)N([C@@H](C)CO)C[C@H](C)[C@@H](CN(C)C(=O)Cc2cccnc2)O3)cc1 | 1.2 | 1.6 | -2.0 | -8.7
C[C@H]1CN([C@@H](C)CO)S(=O)(=O)c2ccc(-c3ccccc3)cc2O[C@@H]1CN(C)Cc1cccnc1 | 3.1 | -1.4 | 19.7 | 2.3
COc1ccc(/C=N/Nc2ncnc(Cl)c2N)cc1OC | . | -5.6 | -5.4 | -14.4
Cc1ccc(CSc2nnc(SCC(=O)N/N=C/c3ccc(C(=O)O)cc3)s2)cc1 | -0.9 | 66.9* | -13.7 | 60.4*
C[C@H]1CCCCO[C@@H](CN(C)C(=O)Nc2ccc(C(F)(F)F)cc2)[C@@H](C)CN([C@@H](C)CO)C(=O)c2cc(NS(=O)(=O)c3cccs3)ccc2O1 | 4.1 | 6.2 | 61.7* | 14.0
C[C@H]1CN([C@@H](C)CO)C(=O)Cc2cc(NC(=O)Nc3ccc(C(F)(F)F)cc3)ccc2O[C@H]1CN(C)S(=O)(=O)c1ccc(Cl)cc1 | 2.5 | -11.4 | . | 57.1*
COC(=O)[C@]1(C)CCC[C@@]2(C)C3CC[C@@]4(C)C[C@]3(CCC21)CC(=O)N4 (some centres not stated) | 1.2 | 12.0 | 5.6 | -3.0
CCn1c(SCC(=O)Nc2cc(C)ccc2C)nc2c(c1=O)SC(C)C2 (configuration not stated) | 0.9 | -17.7 | -8.3 | 6.6
O=C(O)CSc1ncnc2scc(-c3ccccc3)c12 | -0.3 | 12.2 | -14.3 | 4.0
CN(C(=O)COC(=O)c1cc(-c2ccc(Cl)s2)nc2ccccc12)C1CCS(=O)(=O)C1 (configuration not stated) | -0.5 | -13.0 | 25.9 | -17.2
CC(=O)c1cccc(-c2ccnc3c2CC(C(=O)NCC2CCOCC2)O3)c1 (configuration not stated) | 7.5 | -6.6 | 35.9 | 66.1*
Cc1sc(NC(=O)CCCC(=O)O)c(C(N)=O)c1-c1ccccc1 | . | 27.0 | -9.7 | 54.2*
O=C(NCc1cccnc1)/C(=C\c1ccc(-c2ccc(Br)cc2)o1)S(=O)(=O)c1ccccc1 | 6.9 | 102.1* | 30.2 | 59.1*
Nc1nc(CN2CCN(Cc3ccccc3)CC2)nc(Nc2ccc3c(c2)OCCO3)n1 | . | . | -5.3 | .
O=S(=O)(Cc1ccccc1)N1CCCCN2[C@H](C1)[C@@H](c1ccc(C#Cc3ccccc3)cc1)[C@@H]2CO | 8.0* | 18.0 | 14.5 | 2.4
C[C@H]1CN([C@@H](C)CO)C(=O)c2c(c3ccccc3n2C)-c2ccccc2CO[C@@H]1CN(C)S(=O)(=O)c1ccc(C(F)(F)F)cc1 | -2.8 | 5.7 | 98.4 | 13.3
CC1CCC(C(C)C)C(OC(=O)Cn2c(-c3ccc(F)cc3)[n+](C)c3ccccc32)C1 (configuration not stated) | 7.7 | ? | 94.2* | 13.4
Cc1c(Cl)cccc1N1CC(C)(C)C1=O | 2.4 | 10.4 | 0.4 | 3.4
N=c1n(Cc2ccccc2)c2ccccc2n1CC(O)COc1ccc(Cl)cc1Cl (configuration not stated) | . | 101.3* | 93.4* | 61.5*
SMILES | CFTR F508del cor | LGR2 inh | PAX8 reporter | EWS-Fli inh
N#CC(C#N)=C(Nc1ccc(F)cc1)SCc1cccc(Br)c1 | . | 27.1 | 84.9* | 5.4
Fc1ccc2cnc(CCO[C@H]3CCCCO3)cc2c1 | -1.2 | 54.0* | -45.7 | 46.0
CC1=[N+](C)c2c(ccc3cccnc23)C1(C)C | -9.7 | ? | 85.3* | 19.7
CC1=C/C(=C\C=C(C#N)C#N)N(C)c2ccccc21 | 10.2* | 2.1 | 10.4 | -2.9
O=C(Nc1ccccc1F)N1CC2(C1)[C@@H](c1ccccc1)[C@@H](CO)N2C(=O)CC1CC1 | -0.7 | -0.8 | 3.2 | -5.8
CNC[C@H]1Oc2c(NC(=O)Nc3ccccc3)cccc2C(=O)N([C@H](C)CO)C[C@@H]1C | -3.7 | -7.7 | 72.7* | -2.5
COC(=O)C1=C(C)N(Cc2cccc(C(F)(F)F)c2)C(=NCc2cc(OC)c(OC)c(OC)c2)NC1c1cccc(C(F)(F)F)c1 (configuration not stated) | 1.4 | -4.0 | 85.3* | 44.7
CCC(OC(=O)c1ccc(S(C)(=O)=O)c([N+](=O)[O-])c1)C(=O)NC1C2CC3CC(C2)CC1C3 (configuration not stated) | -5.9 | 6.5 | 94.3* | 47.4
COc1ccc(NC(=O)CSCC(=O)NCCc2ccccn2)cc1 | -0.9 | -3.1 | -10.8 | -12.6
C[C@H](CO)N1C[C@H](C)[C@H](CN(C)Cc2ccc3c(c2)OCO3)Oc2ccc(NC(=O)Nc3cccc4ccccc34)cc2C1=O | 0.1 | -23.1 | 93.6* | 2.5
CN(C)CCNC(=O)c1cc2c(s1)-c1ccc(Cl)cc1SC2 | 3.0 | 1.6 | 93.5* | 35.4
C[C@H](CO)N1C[C@H](C)[C@@H](CN(C)Cc2ccc3c(c2)OCO3)Oc2c(NC(=O)Nc3ccc(C(F)(F)F)cc3)cccc2C1=O | 1.0 | 59.9* | . | 5.8
CCOC(=O)N1CCN(C(=O)/C(=C/c2cccc3ccccc23)NC(=O)c2ccc(OC)c(OC)c2)CC1 | . | -7.2 | 71.6* | 4.9
C[C@H](CO)N1C[C@H](C)[C@@H](CN(C)S(=O)(=O)c2ccc(C(F)(F)F)cc2)OCc2ccccc2-c2c(n(C)c3ccccc23)C1=O | -7.3 | 25.5 | 36.6 | 20.0
COc1ccc(N/C=C2\CCc3ccccc3C2=O)cc1 | -2.2 | 80.9* | 57.7 | 42.8
COc1ccccc1CNC(=O)C[C@@H]1C[C@@H]2c3cc(NC(=O)CC4CC4)ccc3O[C@@H]2[C@H](CO)O1 | 0.3 | 20.4 | 7.2 | 6.0
C[C@H](CO)N1C[C@H](C)[C@H](CN(C)S(=O)(=O)c2ccc(Cl)cc2)OCCCC[C@H](C)Oc2ccc(NS(=O)(=O)c3ccc(F)cc3)cc2C1=O | 1.7 | 18.6 | 81.1* | 3.1
CSCCC(NS(=O)(=O)c1ccc2c(c1)OCCO2)C(=O)N(C)Cc1ccc(C)cc1 (configuration not stated) | 3.1 | 10.3 | 16.3 | -8.1
O=C(CCl)N1c2ccccc2SCC1c1ccccc1 (configuration not stated) | -2.1 | 6.2 | 14.1 | 61.4*
Cc1ccc(S(=O)(=O)N2C[C@H](O)COC[C@H]3O[C@@H](CC(=O)NCc4ccc(Cl)c(Cl)c4)CC[C@@H]32)cc1 | -0.3 | 6.5 | 74.5* | 25.0
O=C(O)c1c2c(nc3ccccc13)/C(=C/c1ccc(O)cc1)CC2 | 7.2 | 71.2* | 0.5 | 19.9
C[C@@H]1CCCCO[C@H](CN(C)S(=O)(=O)c2ccc(F)cc2)[C@H](C)CN([C@@H](C)CO)C(=O)c2cc(NS(=O)(=O)c3ccc(Cl)cc3)ccc2O1 | 0.9 | 10.1 | 81.0* | 8.1
Cc1cc(NC(=O)CSc2nc(-c3cccs3)nc3ccccc23)no1 | 2.1 | -17.3 | 26.7 | 57.6*
CC(=O)N(Cc1ccc(F)cc1)C1=C(NCCc2ccccc2)C(=O)c2ccccc2C1=O | . | . | 104.8* | .
